This is an account of results in the supplement of paper PMC8728848.

This is one part of a sample in which the strongest signals are shown more often than they occur.

Holding throughout (test): glycan array binding signal (z-score within array); higher = stronger binding
Common to all, as to settings: glycan notation: IUPAC condensed, linker removed

The target in experiment [1] is Neu5Gc(a2-3)Gal(b1-3)GlcNAc. An outline of the steps:
(§1)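 Glycan array data were curated from 3228 arrays in the Consortium for Functional Glycomics database and kept only where the protein sequence was available. Glycan names were converted to IUPAC-condensed notation, and columns mapping to the same glycan were averaged. The binding signal is a within-array Z-score, averaged across arrays of the same protein sequence at different concentrations or buffers and across linkers. Negative Z-scores can be read as non-binding.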

For experiment [2], the target named is Fuc(a1-2)Gal(b1-3)GalNAc(b1-3)Gal(a1-4)Gal(b1-4)Glc. The method in brief: as §1
Experiment [3] addresses Fuc(a1-2)Gal(b1-4)GlcNAc(b1-2)Man. An outline of the steps: as §1
Experiment [4] deals with Fuc(a1-2)Gal(b1-4)[Fuc(a1-3)]GlcNAc(b1-2)Man(a1-3)[Fuc(a1-2)Gal(b1-4)[Fuc(a1-3)]GlcNAc(b1-2)Man(a1-6)]Man(b1-4)GlcNAc(b1-4)[Fuc(a1-6)]GlcNAc. The method in brief:
as §1

Experiment [5] has as its target Fuc(a1-2)Gal3S(b1-4)GlcNAc. An outline of the steps:
as §1

Experiment [6] has as its target Fuc(a1-2)[Gal(a1-3)]Gal(b1-4)[Fuc(a1-3)]GlcNAc. An outline of the steps: as §1
The target in experiment [7] is Fuc(a1-2)[GalNAc(a1-3)]Gal(b1-3)GlcNAc. The method in brief: as §1
Experiment [8] concerns the target Fuc(a1-2)[GalNAc(a1-3)]Gal(b1-4)GlcNAc. An outline of the steps:
as §1

Experiment [9] deals with Fuc(a1-2)[GalNAc(a1-3)]Gal(b1-4)GlcNAc(b1-2)Man(a1-3)[Fuc(a1-2)[GalNAc(a1-3)]Gal(b1-4)GlcNAc(b1-2)Man(a1-6)]Man(b1-4)GlcNAc(b1-4)GlcNAc. An outline of the steps:
as §1

For experiment [10], the target named is Fuc(a1-2)[GalNAc(a1-3)]Gal(b1-4)GlcNAc(b1-3)[Fuc(a1-2)[GalNAc(a1-3)]Gal(b1-4)GlcNAc(b1-6)]GalNAc. An outline of the steps: as §1
Experiment [11] has as its target Fuc(a1-2)[GalNAc(a1-3)]Gal(b1-4)GlcNAc(b1-6)GalNAc. The method in brief:
as §1

Experiment [12] addresses Fuc(a1-3)[Gal3S(b1-4)]GlcNAc6S. An outline of the steps: as §1
Experiment [13] addresses Gal(a1-2)Gal. The method in brief: as §1
Experiment [14] addresses Gal(a1-3)Gal. An outline of the steps:
as §1

The target in experiment [15] is Gal(a1-3)Gal(b1-3)GlcNAc(b1-3)GalNAc. An outline of the steps:
as §1

Experiment [16] deals with Gal(a1-3)Gal(b1-4)[Fuc(a1-3)]GlcNAc(b1-2)Man(a1-3)[Gal(a1-3)Gal(b1-4)[Fuc(a1-3)]GlcNAc(b1-2)Man(a1-6)]Man(b1-4)GlcNAc(b1-4)GlcNAc. An outline of the steps:
as §1

Experiment [17] deals with Gal(a1-4)GlcNAc. The method in brief: as §1
The target in experiment [18] is Gal(b1-3)GlcNAc(b1-6)[Gal(b1-3)]GalNAc. An outline of the steps:
as §1

The target in experiment [19] is Gal(b1-3)[Fuc(a1-4)]GlcNAc(b1-2)Man(a1-3)[Gal(b1-3)[Fuc(a1-4)]GlcNAc(b1-2)Man(a1-6)]Man(b1-4)GlcNAc(b1-4)[Fuc(a1-6)]GlcNAc. An outline of the steps:
as §1

Experiment [20] deals with Gal(b1-4)GlcNAc(b1-3)Gal(b1-4)GlcNAc. The method in brief:
as §1

Experiment [21] addresses Gal(b1-4)GlcNAc(b1-3)Gal(b1-4)GlcNAc(b1-2)Man(a1-3)[Gal(b1-4)GlcNAc(b1-3)Gal(b1-4)GlcNAc(b1-2)Man(a1-6)]Man(b1-4)GlcNAc(b1-4)GlcNAc. The method in brief: as §1
Experiment [22] has as its target Gal3S(b1-4)Glc. An outline of the steps: as §1
For experiment [23], the target named is Gal3S(b1-4)Glc6S. The method in brief: as §1
The target of experiment [24] is Gal6P(b1-4)GlcNAc. An outline of the steps: as §1
Experiment [25] has as its target Gal6S(b1-3)GlcNAc6S. An outline of the steps:
as §1

For experiment [26], the target named is GalNAc(b1-4)GlcNAc. The method in brief: as §1
The target in experiment [27] is GalNAc(b1-6)GalNAc. The method in brief:
as §1

For experiment [28], the target named is GalNAc3S(b1-4)[Fuc(a1-3)]GlcNAc. An outline of the steps:
as §1

Experiment [29] deals with GalNAc6S(b1-4)GlcNAc. The method in brief: as §1
In experiment [30] the target is GlcA(b1-3)Gal. An outline of the steps: as §1
For experiment [31], the target named is GlcNAc(b1-2)[GlcNAc(b1-4)]Man(a1-3)[GlcNAc(b1-4)][GlcNAc(b1-2)[GlcNAc(b1-6)]Man(a1-6)]Man(b1-4)GlcNAc(b1-4)GlcNAc. An outline of the steps:
as §1

B1: Eap (Staphylococcus aureus), A0A7L5PYT7 (protein)
chain: MKFKSLITTTLALGVLASTGANFNNNEAAAAAKPLDKSSSSLHHGYSKVHVPYAITVNGTSQNILSSLTFNKNQNISYKDLEDRVKSVLKSDRGISDIDLRLSKQAKYTVYFKNGTKKVIDLKAGIYTADLINTSEIKAININVDTKKQVEDKKKDKANYQVPYTITVNGTSQNILSNLTFNKNQNISYKDLEDKVKSVLESNRGITDVDLRLSKQAKYTVNFKNGTKKVIDLKSGIYTANLINSSDIKSININVDTKKHIENKAKRNYQVPYSINLNGTSTNILSNLSFSNKPWTNYKNLTSQIKSVLKHDRGISEQDLKYAKKAYYTVYFKNGGKRILQLNSKNYTANLVHAKDVKRIEITVKTGTKAKADRYVPYTIAVNGTSTPILSDLKFTGDPRVGYKDISKKVKSVLKHDRGIGERELKYAKKATYTVHFKNGTKKVININSNISQLNLLYVQDIKKIDIDVKTGTKAKADSYVPYTIAVNGTSTPILSKLKISNKQLISYKYLNDKVKSVLKSERGISDLDLKFAKQAKYTVYFKNGKKQVVNLKSDIFTPNLFSAKDIKKIDIDVKQYTKSKKNK
Take B1: in experiment [1], the “glycan array binding signal (z-score)” value was -0.196.

B2: Mnn9-2N3 (Aspergillus fumigatus) (protein)
chain: MAVARRMRRTNPITLLLAAILAIGFFIFVLSPSTTSASPVKAGSASSSSTSQQRREDNAAENPLSPPTKPFFKSQPVRHDGQQAPPPVVQYNLNQLSSTSTSAANGERILILTPMARFVPEYWDNVVKLTYPHELISIGFIIPKNKEGNAALAALEAAIAKTQSGPIDKRFASISILRQDFEPPLQSQDEKERHKISNQKARRESMSRARNSLLFTTLGPATAWVLWLDADIVETPPTLIQDLTAHDHPVLVPNCYQRYYNSEKKKMDVRPYDYNSWIDSSTAQSMAAEMGPDEILLEGYAEMPTYRTLMAHLADTANPNPKKVIELDGVGGTALMVKAEVHRDGAMFPAFPFYHLVETEGFAKMAKRLGYSVYGLPDYFVSRNFFFFFFFFFFG
As to B2, the “glycan array binding signal (z-score)” value in experiment [2] is -0.365; in experiment [3], -1.25; in experiment [4], 3.21; in [5], 1.83; in experiment [6] it was -0.761; in experiment [7] it was -1.58. For the same molecule, the “glycan array binding signal (z-score)” value in experiment [8] was 0.402; in experiment [9] it was 0.31; in experiment [10] it was -0.67; in [11], 2.39; in experiment [12], 3.29; in [13], 3.25. In addition, the “glycan array binding signal (z-score)” value in experiment [14] is -0.434; in experiment [15], -0.015; in experiment [16], 2.41; in experiment [17], 2.75; in [18], -0.321; in [19] it was -0.841. Further, the “glycan array binding signal (z-score)” value is -0.099 in experiment [20]; 3.03 in [21]; 3.44 in experiment [22]; 1.42 in experiment [23]; 2.57 in experiment [24]; 2.52 in experiment [25]. The “glycan array binding signal (z-score)” value was -0.366 in experiment [26]; -0.275 in experiment [27]; -0.385 in experiment [28]; -0.802 in experiment [29]; 0.326 in experiment [30]; -0.559 in experiment [31].
